Active and inactive are the calls of the source. How the source made its calls: active means hit-call score of the fitted dose curve at least 0.9, where 1 is the maximum; inactive means score below 0.9.

Read-out in this assay: Thyroid Hormone Responsive (THRSP), THRSP (gene 7069)
The experiment in a line: LTEA_HepaRG_THRSP: Life Technologies and Expression Analysis (LTEA) Assay for Thyroid Hormone Responsive (THRSP) using HepaRG (AID 2283536). Particulars: mRNA level, 48 h; actives raise or lower the signal. Summed up:
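mRNA induction or loss relative to 0.5% DMSO vehicle was fitted bidirectionally across an eight-point curve whose highest exposure was 100 uM. Human HepaRG liver cells received chemicals in duplicate over 48 h before RNA extraction.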
In general, AC50 refers to the concentration giving half of the maximal activity seen. For the compound `CCCCN1C(=O)[C@@H]([C@H](O)C2CCCCC2)NC(=O)C12CCN(Cc1ccc(Oc3ccc(C(=O)O)cc3)cc1)CC2`, the AC50 is 1.27 µM (active).
Take `OCC(CO)(CO)CO`: the compound was classed as inactive.
Regarding `c1ccc(C(O[C@@H]2CCCN(CCc3ccc4c(c3)OCO4)C2)c2ccccc2)cc1`, the compound was called inactive.
Still for that read-out and setting: the same measure for `Cn1c(=O)c2[nH]cnc2n(C)c1=O`: “inactive”.
For `CC(C)c1nnc2ccc(-c3ocnc3-c3cc(F)ccc3F)cn12`, the AC50 is 9.92 µM (active).
The same measure, in the same setting: the same measure for `O=C(O)c1cccc(C[C@@H]2COc3ccc(OCc4nc5cc(F)ccc5s4)cc3[C@@H]2O)c1`: 80.5 µM (active).
In the case of `CCCCCCCC/C=C\CCCCCCCC(=O)OC[C@@H](O)[C@H]1OC[C@H](O)[C@H]1O`, the outcome was inactive.
As for `O=S1(=O)CCCO1`, the call was inactive.
As to `C[C@]12C=CC(=O)C=C1CC[C@H]1[C@@H]3C[C@@H](O)[C@](O)(C(=O)CO)[C@@]3(C)C[C@H](O)[C@@]12F`, the compound was classed as inactive.
Still for that read-out and setting: under `CCCCC(CC)C(=O)OCCOCCOCCOC(=O)C(CC)CCCC` (configuration not stated) stands “inactive”.
The same measure, in the same setting: under `C=CN1CCCC1=O` stands “inactive”; under `CC(=O)c1ccccc1`, “inactive”; under `OC(Cn1cncn1)(Cn1cncn1)c1ccc(F)cc1F`, “inactive”.
On the same count and under the same terms, the same measure for `CCCCOC(=O)c1ccccc1`: “inactive”; for `c1ccc2cc3ccccc3cc2c1`: “inactive”.
Take `CCCCCCCCN(C)C`: the result was inactive.
As for `CCn1nc(C)c2c1C(=O)NCC(c1ccc(O)cc1)=N2`, the compound was classed as inactive.
Same read-out and setting: under `CCc1cccc(CC)c1N` stands “inactive”.
Turning to `CCN(CC)C(=S)SSC(=S)N(CC)CC`, the compound was classed as inactive.
For `CCCCCCCCCCCCCCO`, the call was inactive.
Same read-out and setting: under `CCCc1ccccc1` stands “inactive”; under `CCc1ccc(O)c(C(C)(C)C)c1`, “inactive”.
As to `O=C(O)c1ccc2c(c1)nc(C(=O)NC1CCN(C3CC3)CC1)n2Cc1cc(-c2ccc(Cl)s2)on1`, the compound was classed as inactive.
Still for that read-out and setting: the same measure for `NNC(=O)c1ccncc1`: “inactive”.
Turning to `C=CCc1cc(S(=O)(=O)c2ccc(O)c(CC=C)c2)ccc1O`, the concentration at half-maximal activity (AC50) was 88.4 µM (active).
On to `CCCCCCCCCC`, for which the outcome was inactive.
Consider `NC(=O)NN=Cc1ccc([N+](=O)[O-])o1`, for which the compound was called inactive.
On to `CC1(C)C(=O)N(Cl)C(=O)N1Cl`, for which the result was inactive.
The same measure, in the same setting: the same measure for `CCCCCCOC(=O)CC(CC(=O)OCCCCCC)(OC(=O)CCC)C(=O)OCCCCCC`: “inactive”.
Same read-out and setting: under `CCCCCCCC1CCC(=O)O1` (configuration not stated) stands “inactive”; under `c1ccc2ncccc2c1`, “inactive”.
On the same count and under the same terms, the same measure for `CCOC(N)=O`: “inactive”; for `Cn1cc[nH]c1=S`: “inactive”.
Consider `CCCCCCCCCCCCCCCCOS(=O)(=O)O`, for which the AC50 was 41.1 µM (active).
As to `OCCOCCOCCO`, the outcome was inactive.
Still for that read-out and setting: under `OC(CCl)CCl` stands “inactive”.
Regarding `O=C1CN(N=Cc2ccc([N+](=O)[O-])o2)C(=O)N1`, the AC50 was 9.92 µM (active).

The record behind these values is PubChem BioAssay (EPA / NIEHS).
